{"source": "paper PMC11006913", "test_in_all_cases": "PBM; 200 nM protein, PBS", "details_in_all_cases": "dsDNA, one strand shown", "key": {"MSX2 [1]": {"molecular_target": "MSX2 (Homo sapiens, UniProt P35548 130-214, R199I)", "sequence (P35548 130-214 R199I)": "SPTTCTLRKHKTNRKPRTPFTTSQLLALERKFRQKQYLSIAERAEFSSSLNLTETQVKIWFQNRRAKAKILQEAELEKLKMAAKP"}, "MSX2 [2]": {"molecular_target": "MSX2 (Homo sapiens, UniProt P35548 130-214)", "sequence (P35548 130-214)": "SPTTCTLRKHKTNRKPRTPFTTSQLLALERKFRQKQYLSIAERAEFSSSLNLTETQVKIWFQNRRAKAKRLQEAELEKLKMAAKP"}, "MSX2 [3]": {"molecular_target": "MSX2 (Homo sapiens, UniProt P35548 130-214, F161Y)", "sequence (P35548 130-214 F161Y)": "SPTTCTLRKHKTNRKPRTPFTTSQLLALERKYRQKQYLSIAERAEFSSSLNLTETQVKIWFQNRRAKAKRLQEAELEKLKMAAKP"}, "ALX1 [4]": {"molecular_target": "ALX1 (Homo sapiens, UniProt Q15699 118-204, L144V)", "sequence (Q15699 118-204 L144V)": "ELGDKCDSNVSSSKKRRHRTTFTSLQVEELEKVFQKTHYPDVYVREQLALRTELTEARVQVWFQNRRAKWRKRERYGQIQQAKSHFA"}, "ALX1 [5]": {"molecular_target": "ALX1 (Homo sapiens, UniProt Q15699 118-204, L144R)", "sequence (Q15699 118-204 L144R)": "as the sequence (Q15699 118-204 L144V) above, with V27R counted along it"}, "ALX1 [6]": {"molecular_target": "ALX1 (Homo sapiens, UniProt Q15699 118-204)", "sequence (Q15699 118-204)": "as the sequence (Q15699 118-204 L144V) above, with V27L counted along it"}, "VAX1 [7]": {"molecular_target": "VAX1 (Homo sapiens, UniProt Q5SQQ9 86-172)", "sequence (Q5SQQ9 86-172)": "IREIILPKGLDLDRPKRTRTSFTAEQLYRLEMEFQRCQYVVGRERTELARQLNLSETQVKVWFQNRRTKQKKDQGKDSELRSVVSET"}, "VAX1 [8]": {"molecular_target": "VAX1 (Homo sapiens, UniProt Q5SQQ9 86-172, T142I)", "sequence (Q5SQQ9 86-172 T142I)": "as the sequence (Q5SQQ9 86-172) above, with T57I counted along it"}, "VAX1 [9]": {"molecular_target": "VAX1 (Homo sapiens, UniProt Q5SQQ9 86-172, K157R)", "sequence (Q5SQQ9 86-172 K157R)": "as the sequence (Q5SQQ9 86-172) above, with K72R counted along it"}, "ALX3": {"molecular_target": "ALX3 (Homo sapiens, UniProt O95076 139-225, N203Q)", "sequence (O95076 139-225 N203Q)": "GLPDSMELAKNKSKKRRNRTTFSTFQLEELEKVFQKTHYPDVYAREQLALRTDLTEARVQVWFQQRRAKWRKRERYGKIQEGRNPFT"}, "PITX2": {"molecular_target": "PITX2 (Homo sapiens, UniProt Q99697 72-157)"}, "HOXA4": {"molecular_target": "HOXA4 (Homo sapiens, UniProt Q00056 201-287, W262F)", "sequence (Q00056 201-287 W262F)": "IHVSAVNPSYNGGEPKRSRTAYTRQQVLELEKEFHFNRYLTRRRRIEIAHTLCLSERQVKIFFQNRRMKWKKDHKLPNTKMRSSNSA"}}}
{"sequence": "AGCGCCGG", "values": [{"measurement": "binding signal", "setting": "MSX2 [1]", "result": "9.57 upbm affinity estimate (log intensity, higher = more binding, comparable within an allelic series)"}, {"measurement": "binding signal", "setting": "MSX2 [2]", "result": "9.53 upbm affinity estimate (log intensity, higher = more binding, comparable within an allelic series)"}, {"measurement": "binding signal", "setting": "MSX2 [3]", "result": "9.52 upbm affinity estimate (log intensity, higher = more binding, comparable within an allelic series)"}]}
{"sequence": "ATAACTCC", "values": [{"measurement": "binding signal", "setting": "ALX1 [4]", "result": "8.41 upbm affinity estimate (log intensity, higher = more binding, comparable within an allelic series)"}, {"measurement": "binding signal", "setting": "ALX1 [5]", "result": "8.38 upbm affinity estimate (log intensity, higher = more binding, comparable within an allelic series)"}, {"measurement": "binding signal", "setting": "ALX1 [6]", "result": "8.38 upbm affinity estimate (log intensity, higher = more binding, comparable within an allelic series)"}]}
{"sequence": "GTTATACA", "values": [{"measurement": "binding signal", "setting": "ALX1 [4]", "result": "8.24 upbm affinity estimate (log intensity, higher = more binding, comparable within an allelic series)"}, {"measurement": "binding signal", "setting": "ALX1 [5]", "result": "8.23 upbm affinity estimate (log intensity, higher = more binding, comparable within an allelic series)"}, {"measurement": "binding signal", "setting": "ALX1 [6]", "result": "8.43 upbm affinity estimate (log intensity, higher = more binding, comparable within an allelic series)"}]}
{"sequence": "ATTGGAAA", "values": [{"measurement": "binding signal", "setting": "ALX1 [4]", "result": "8.46 upbm affinity estimate (log intensity, higher = more binding, comparable within an allelic series)"}, {"measurement": "binding signal", "setting": "ALX1 [5]", "result": "8.23 upbm affinity estimate (log intensity, higher = more binding, comparable within an allelic series)"}, {"measurement": "binding signal", "setting": "ALX1 [6]", "result": "8.59 upbm affinity estimate (log intensity, higher = more binding, comparable within an allelic series)"}]}
{"sequence": "AGGCCGGG", "values": [{"measurement": "binding signal", "setting": "ALX1 [4]", "result": "6.61 upbm affinity estimate (log intensity, higher = more binding, comparable within an allelic series)"}, {"measurement": "binding signal", "setting": "ALX1 [5]", "result": "6.52 upbm affinity estimate (log intensity, higher = more binding, comparable within an allelic series)"}, {"measurement": "binding signal", "setting": "VAX1 [7]", "result": "6.99 upbm affinity estimate (log intensity, higher = more binding, comparable within an allelic series)"}, {"measurement": "binding signal", "setting": "VAX1 [8]", "result": "7.01 upbm affinity estimate (log intensity, higher = more binding, comparable within an allelic series)"}, {"measurement": "binding signal", "setting": "ALX1 [6]", "result": "6.54 upbm affinity estimate (log intensity, higher = more binding, comparable within an allelic series)"}, {"measurement": "binding signal", "setting": "VAX1 [9]", "result": "7.01 upbm affinity estimate (log intensity, higher = more binding, comparable within an allelic series)"}]}
{"sequence": "CCCCTACG", "values": [{"measurement": "binding signal", "setting": "MSX2 [1]", "result": "9.54 upbm affinity estimate (log intensity, higher = more binding, comparable within an allelic series)"}, {"measurement": "binding signal", "setting": "MSX2 [2]", "result": "9.48 upbm affinity estimate (log intensity, higher = more binding, comparable within an allelic series)"}, {"measurement": "binding signal", "setting": "MSX2 [3]", "result": "9.63 upbm affinity estimate (log intensity, higher = more binding, comparable within an allelic series)"}]}
{"sequence": "ATTAACAC", "values": [{"measurement": "binding signal", "setting": "MSX2 [1]", "result": "11.3 upbm affinity estimate (log intensity, higher = more binding, comparable within an allelic series)"}, {"measurement": "binding signal", "setting": "MSX2 [2]", "result": "12.1 upbm affinity estimate (log intensity, higher = more binding, comparable within an allelic series)"}, {"measurement": "binding signal", "setting": "MSX2 [3]", "result": "11.8 upbm affinity estimate (log intensity, higher = more binding, comparable within an allelic series)"}]}
{"sequence": "AAGACAAT", "values": [{"measurement": "binding signal", "setting": "ALX1 [4]", "result": "8.75 upbm affinity estimate (log intensity, higher = more binding, comparable within an allelic series)"}, {"measurement": "binding signal", "setting": "ALX1 [5]", "result": "8.63 upbm affinity estimate (log intensity, higher = more binding, comparable within an allelic series)"}, {"measurement": "binding signal", "setting": "ALX1 [6]", "result": "8.96 upbm affinity estimate (log intensity, higher = more binding, comparable within an allelic series)"}]}
{"sequence": "AGGGGCCG", "values": [{"measurement": "binding signal", "setting": "MSX2 [1]", "result": "9.46 upbm affinity estimate (log intensity, higher = more binding, comparable within an allelic series)"}, {"measurement": "binding signal", "setting": "MSX2 [2]", "result": "9.56 upbm affinity estimate (log intensity, higher = more binding, comparable within an allelic series)"}, {"measurement": "binding signal", "setting": "MSX2 [3]", "result": "9.42 upbm affinity estimate (log intensity, higher = more binding, comparable within an allelic series)"}]}
{"sequence": "GCGGAGCC", "values": [{"measurement": "binding signal", "setting": "ALX1 [4]", "result": "6.64 upbm affinity estimate (log intensity, higher = more binding, comparable within an allelic series)"}, {"measurement": "binding signal", "setting": "ALX1 [5]", "result": "6.35 upbm affinity estimate (log intensity, higher = more binding, comparable within an allelic series)"}, {"measurement": "binding signal", "setting": "VAX1 [7]", "result": "7.22 upbm affinity estimate (log intensity, higher = more binding, comparable within an allelic series)"}, {"measurement": "binding signal", "setting": "VAX1 [8]", "result": "7.36 upbm affinity estimate (log intensity, higher = more binding, comparable within an allelic series)"}, {"measurement": "binding signal", "setting": "ALX1 [6]", "result": "6.57 upbm affinity estimate (log intensity, higher = more binding, comparable within an allelic series)"}, {"measurement": "binding signal", "setting": "VAX1 [9]", "result": "7.24 upbm affinity estimate (log intensity, higher = more binding, comparable within an allelic series)"}]}
{"sequence": "CATTTTGA", "values": [{"measurement": "binding signal", "setting": "MSX2 [1]", "result": "10.3 upbm affinity estimate (log intensity, higher = more binding, comparable within an allelic series)"}, {"measurement": "binding signal", "setting": "MSX2 [2]", "result": "10.6 upbm affinity estimate (log intensity, higher = more binding, comparable within an allelic series)"}, {"measurement": "binding signal", "setting": "MSX2 [3]", "result": "10.5 upbm affinity estimate (log intensity, higher = more binding, comparable within an allelic series)"}]}
{"sequence": "ATTATAAC", "values": [{"measurement": "binding signal", "setting": "ALX1 [4]", "result": "10.3 upbm affinity estimate (log intensity, higher = more binding, comparable within an allelic series)"}, {"measurement": "binding signal", "setting": "ALX3", "result": "8.52 upbm affinity estimate (log intensity, higher = more binding, comparable within an allelic series)"}, {"measurement": "binding signal", "setting": "ALX1 [5]", "result": "9.95 upbm affinity estimate (log intensity, higher = more binding, comparable within an allelic series)"}, {"measurement": "binding signal", "setting": "ALX1 [6]", "result": "10.6 upbm affinity estimate (log intensity, higher = more binding, comparable within an allelic series)"}]}
{"sequence": "CGGCGGCA", "values": [{"measurement": "binding signal", "setting": "MSX2 [1]", "result": "9.49 upbm affinity estimate (log intensity, higher = more binding, comparable within an allelic series)"}, {"measurement": "binding signal", "setting": "MSX2 [2]", "result": "9.38 upbm affinity estimate (log intensity, higher = more binding, comparable within an allelic series)"}, {"measurement": "binding signal", "setting": "MSX2 [3]", "result": "9.41 upbm affinity estimate (log intensity, higher = more binding, comparable within an allelic series)"}]}
{"sequence": "CACGCTCG", "values": [{"measurement": "binding signal", "setting": "ALX1 [4]", "result": "6.33 upbm affinity estimate (log intensity, higher = more binding, comparable within an allelic series)"}, {"measurement": "binding signal", "setting": "PITX2", "result": "7.92 upbm affinity estimate (log intensity, higher = more binding, comparable within an allelic series)"}, {"measurement": "binding signal", "setting": "ALX1 [5]", "result": "6.26 upbm affinity estimate (log intensity, higher = more binding, comparable within an allelic series)"}, {"measurement": "binding signal", "setting": "ALX1 [6]", "result": "6.3 upbm affinity estimate (log intensity, higher = more binding, comparable within an allelic series)"}]}
{"sequence": "CTAATGAA", "values": [{"measurement": "binding signal", "setting": "ALX1 [4]", "result": "10.6 upbm affinity estimate (log intensity, higher = more binding, comparable within an allelic series)"}, {"measurement": "binding signal", "setting": "ALX1 [5]", "result": "10.2 upbm affinity estimate (log intensity, higher = more binding, comparable within an allelic series)"}, {"measurement": "binding signal", "setting": "VAX1 [7]", "result": "12.7 upbm affinity estimate (log intensity, higher = more binding, comparable within an allelic series)"}, {"measurement": "binding signal", "setting": "VAX1 [8]", "result": "12.4 upbm affinity estimate (log intensity, higher = more binding, comparable within an allelic series)"}, {"measurement": "binding signal", "setting": "ALX1 [6]", "result": "11.1 upbm affinity estimate (log intensity, higher = more binding, comparable within an allelic series)"}, {"measurement": "binding signal", "setting": "HOXA4", "result": "11.5 upbm affinity estimate (log intensity, higher = more binding, comparable within an allelic series)"}, {"measurement": "binding signal", "setting": "VAX1 [9]", "result": "12.4 upbm affinity estimate (log intensity, higher = more binding, comparable within an allelic series)"}]}
